# From the supplement of paper PMC10849652
# The full data set covers some 8,800 targets. This sample favours those with a hit. About 0.5% of all pairs of compound and target were hits. Values without a mark were called inactive.
# Key:
# Assay in all cases: log2 fold change, soluble protein after heating vs DMSO (PISA); higher = thermal stabilisation; K562 lysate, 10 uM; active = over 0.2 and 3.5 SD of the protein, either way, in both replicates (recomputed)
# nilotinib = compound: Cc1cn(-c2cc(NC(=O)c3ccc(C)c(Nc4nccc(-c5cccnc5)n4)c3)cc(C(F)(F)F)c2)cn1 [nilotinib]
# Summary of the method: (§1)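 Pellets of K562 cells were dounce-homogenised in PBS pH 7.4 with 1 mM MgCl2, and the crude extract was held at 1 mg/mL protein for a 30 min treatment with 10 μM compound. Aliquots were heated for 3 min over 48°C-58°C and pooled before NP-40 was added to 0.5% at 4°C. The supernatant from 21,000xg for 90 min was quantified by TMTpro 16plex LC-MS/MS with channel sums equalised. Values are reported from duplicates as log-two fold change in thermal stability relative to solvent controls.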
# [1] = compound: Cc1nc(Nc2n[nH]c3c2CN(C(=O)N[C@H](CN(C)C)c2ccccc2)C3(C)C)c2sccc2n1
# Summary of the method: as §1
# dasatinib = compound: Cc1nc(Nc2ncc(C(=O)Nc3c(C)cccc3Cl)s2)cc(N2CCN(CCO)CC2)n1 [dasatinib]
# Summary of the method: as §1
# [2] = compound: Cc1ncc(-c2ccnc(Nc3ccc(S(C)(=O)=O)cc3)n2)n1C(C)C
# Summary of the method: as §1
# [3] = compound: Cn1cc(-c2ccc3c(c2)CCN3C(=O)Cc2cccc(C(F)(F)F)c2)c2c(N)ncnc21
# Summary of the method: as §1
# quisinostat = compound: Cn1cc(CNCC2CCN(c3ncc(C(=O)NO)cn3)CC2)c2ccccc21 [quisinostat]
# Summary of the method: as §1
# tipifarnib = compound: Cn1cncc1[C@@](N)(c1ccc(Cl)cc1)c1ccc2c(c1)c(-c1cccc(Cl)c1)cc(=O)n2C [tipifarnib]
# Summary of the method: as §1
# [4] = compound: NC(=O)Nc1cc(-c2cccc(F)c2)sc1C(=O)N[C@H]1CCCNC1
# Summary of the method: as §1
# [5] = compound: NC(=O)c1cnc(N[C@@H]2CCCC[C@@H]2N)nc1Nc1cccc(-n2nccn2)c1
# Summary of the method: as §1
# [6] = compound: NC1(c2ccc(-c3nc4ccn5c(=O)[nH]nc5c4cc3-c3ccccc3)cc2)CCC1
# Summary of the method: as §1
# Chain of UniProt Q9NY27 (Q9NY27 whole entry, looked up): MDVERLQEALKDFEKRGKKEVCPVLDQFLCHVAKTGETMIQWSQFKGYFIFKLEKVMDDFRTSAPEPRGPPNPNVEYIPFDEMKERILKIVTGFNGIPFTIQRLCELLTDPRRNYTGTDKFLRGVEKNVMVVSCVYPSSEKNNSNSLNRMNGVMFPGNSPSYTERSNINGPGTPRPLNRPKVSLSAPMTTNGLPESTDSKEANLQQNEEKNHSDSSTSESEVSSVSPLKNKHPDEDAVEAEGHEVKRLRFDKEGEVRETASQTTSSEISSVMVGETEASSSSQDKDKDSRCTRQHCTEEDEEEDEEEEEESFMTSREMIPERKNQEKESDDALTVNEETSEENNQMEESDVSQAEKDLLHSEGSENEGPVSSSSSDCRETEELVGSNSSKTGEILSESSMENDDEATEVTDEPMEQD
# Chain of UniProt P54278 (P54278 whole entry, looked up): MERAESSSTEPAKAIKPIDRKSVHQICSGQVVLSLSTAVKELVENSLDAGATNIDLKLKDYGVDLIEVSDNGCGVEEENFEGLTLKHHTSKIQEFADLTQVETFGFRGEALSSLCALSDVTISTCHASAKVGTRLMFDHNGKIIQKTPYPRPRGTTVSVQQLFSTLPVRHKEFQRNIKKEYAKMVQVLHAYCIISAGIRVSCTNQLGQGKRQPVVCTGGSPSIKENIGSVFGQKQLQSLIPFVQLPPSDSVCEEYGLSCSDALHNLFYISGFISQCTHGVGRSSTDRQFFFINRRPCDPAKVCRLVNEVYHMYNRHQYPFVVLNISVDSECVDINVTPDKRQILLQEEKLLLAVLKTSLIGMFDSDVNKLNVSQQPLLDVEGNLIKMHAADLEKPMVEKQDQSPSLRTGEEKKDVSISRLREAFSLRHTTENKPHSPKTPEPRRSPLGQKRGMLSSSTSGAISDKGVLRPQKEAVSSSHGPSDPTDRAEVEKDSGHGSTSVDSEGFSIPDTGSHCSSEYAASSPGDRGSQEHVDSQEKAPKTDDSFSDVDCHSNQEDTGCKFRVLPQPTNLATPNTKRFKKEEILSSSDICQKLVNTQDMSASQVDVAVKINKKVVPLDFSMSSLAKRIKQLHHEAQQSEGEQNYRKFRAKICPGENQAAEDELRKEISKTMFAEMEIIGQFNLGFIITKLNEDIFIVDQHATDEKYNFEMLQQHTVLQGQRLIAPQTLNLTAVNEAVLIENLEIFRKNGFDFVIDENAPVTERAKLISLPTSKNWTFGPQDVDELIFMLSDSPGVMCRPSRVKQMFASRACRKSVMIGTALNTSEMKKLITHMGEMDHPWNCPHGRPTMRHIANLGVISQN
# Chain of UniProt Q9Y6I8 (Q9Y6I8 whole entry, looked up): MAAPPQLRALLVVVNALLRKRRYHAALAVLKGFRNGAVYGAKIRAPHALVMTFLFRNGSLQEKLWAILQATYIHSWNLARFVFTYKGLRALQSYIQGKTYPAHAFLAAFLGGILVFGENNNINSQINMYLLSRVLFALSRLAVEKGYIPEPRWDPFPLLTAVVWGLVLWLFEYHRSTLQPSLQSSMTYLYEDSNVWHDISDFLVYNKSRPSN
# Chain of UniProt P18031 (P18031 whole entry, looked up): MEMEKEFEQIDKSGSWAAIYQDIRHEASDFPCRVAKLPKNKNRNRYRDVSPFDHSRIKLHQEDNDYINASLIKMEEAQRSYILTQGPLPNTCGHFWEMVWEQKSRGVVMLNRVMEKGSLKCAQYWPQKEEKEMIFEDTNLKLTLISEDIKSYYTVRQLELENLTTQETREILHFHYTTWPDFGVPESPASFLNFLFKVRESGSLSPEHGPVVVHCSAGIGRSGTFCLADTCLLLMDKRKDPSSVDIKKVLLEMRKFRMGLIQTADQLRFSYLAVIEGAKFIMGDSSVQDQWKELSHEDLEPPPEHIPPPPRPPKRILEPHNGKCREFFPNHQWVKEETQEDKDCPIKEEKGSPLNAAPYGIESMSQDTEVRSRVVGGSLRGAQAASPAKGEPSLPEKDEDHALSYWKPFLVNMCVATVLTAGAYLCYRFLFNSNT
# Chain of UniProt Q8WUM4 (Q8WUM4 whole entry, looked up): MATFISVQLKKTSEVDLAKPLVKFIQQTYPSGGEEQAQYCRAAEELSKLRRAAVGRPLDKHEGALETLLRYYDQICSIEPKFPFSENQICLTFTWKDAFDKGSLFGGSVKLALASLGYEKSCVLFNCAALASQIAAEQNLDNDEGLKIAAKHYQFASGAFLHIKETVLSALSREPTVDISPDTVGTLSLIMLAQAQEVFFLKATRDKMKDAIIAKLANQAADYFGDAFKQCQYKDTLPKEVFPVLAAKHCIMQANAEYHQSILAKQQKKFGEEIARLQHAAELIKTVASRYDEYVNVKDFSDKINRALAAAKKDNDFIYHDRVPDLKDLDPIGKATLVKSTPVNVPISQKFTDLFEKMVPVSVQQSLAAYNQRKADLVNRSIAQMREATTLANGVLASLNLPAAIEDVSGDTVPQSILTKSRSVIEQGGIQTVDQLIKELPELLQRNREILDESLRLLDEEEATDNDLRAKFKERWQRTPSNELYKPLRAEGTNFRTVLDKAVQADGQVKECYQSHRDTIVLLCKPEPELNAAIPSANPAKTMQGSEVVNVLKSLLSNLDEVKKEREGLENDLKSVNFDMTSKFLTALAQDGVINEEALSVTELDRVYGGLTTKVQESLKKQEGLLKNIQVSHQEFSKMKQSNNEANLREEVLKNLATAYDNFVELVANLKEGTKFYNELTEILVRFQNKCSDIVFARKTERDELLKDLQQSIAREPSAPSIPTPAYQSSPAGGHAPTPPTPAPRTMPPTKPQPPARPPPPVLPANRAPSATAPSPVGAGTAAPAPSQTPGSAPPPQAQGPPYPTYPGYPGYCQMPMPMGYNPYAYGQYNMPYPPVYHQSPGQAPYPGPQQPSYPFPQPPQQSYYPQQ
# Chain of UniProt P41219 (P41219 whole entry, looked up): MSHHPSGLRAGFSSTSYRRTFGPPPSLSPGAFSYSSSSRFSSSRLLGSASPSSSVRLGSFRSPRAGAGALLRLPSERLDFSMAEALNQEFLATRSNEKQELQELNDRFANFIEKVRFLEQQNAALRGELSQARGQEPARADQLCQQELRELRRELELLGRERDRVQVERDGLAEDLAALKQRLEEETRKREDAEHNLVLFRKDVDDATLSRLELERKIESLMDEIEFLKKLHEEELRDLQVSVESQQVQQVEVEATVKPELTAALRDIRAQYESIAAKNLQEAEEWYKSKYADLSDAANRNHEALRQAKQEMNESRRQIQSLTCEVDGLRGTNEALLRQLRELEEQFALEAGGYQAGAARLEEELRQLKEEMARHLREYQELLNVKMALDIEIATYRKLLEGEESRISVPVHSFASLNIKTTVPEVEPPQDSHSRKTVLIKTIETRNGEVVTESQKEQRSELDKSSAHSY
# Chain of UniProt Q9H4Z3 (Q9H4Z3 whole entry, looked up): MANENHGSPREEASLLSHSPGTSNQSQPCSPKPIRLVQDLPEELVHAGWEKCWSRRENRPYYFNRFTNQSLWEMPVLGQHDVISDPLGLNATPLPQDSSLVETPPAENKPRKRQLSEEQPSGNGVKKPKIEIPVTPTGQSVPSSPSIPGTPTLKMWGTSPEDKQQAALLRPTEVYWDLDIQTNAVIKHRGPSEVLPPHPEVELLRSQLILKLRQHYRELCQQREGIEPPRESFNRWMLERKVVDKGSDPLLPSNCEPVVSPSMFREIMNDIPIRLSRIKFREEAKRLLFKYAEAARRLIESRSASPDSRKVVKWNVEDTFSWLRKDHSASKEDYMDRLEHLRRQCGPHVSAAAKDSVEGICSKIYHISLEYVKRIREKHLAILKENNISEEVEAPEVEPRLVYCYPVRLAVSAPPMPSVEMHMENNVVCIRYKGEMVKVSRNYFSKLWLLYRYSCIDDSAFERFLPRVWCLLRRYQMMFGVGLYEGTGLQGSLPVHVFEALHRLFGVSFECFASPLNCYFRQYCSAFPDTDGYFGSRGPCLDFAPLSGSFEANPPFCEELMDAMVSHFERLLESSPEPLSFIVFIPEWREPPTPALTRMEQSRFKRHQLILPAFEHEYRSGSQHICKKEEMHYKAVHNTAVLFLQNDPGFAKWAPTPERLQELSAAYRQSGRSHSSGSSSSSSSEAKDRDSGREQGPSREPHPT
# Chain of UniProt O43663 (O43663 whole entry, looked up): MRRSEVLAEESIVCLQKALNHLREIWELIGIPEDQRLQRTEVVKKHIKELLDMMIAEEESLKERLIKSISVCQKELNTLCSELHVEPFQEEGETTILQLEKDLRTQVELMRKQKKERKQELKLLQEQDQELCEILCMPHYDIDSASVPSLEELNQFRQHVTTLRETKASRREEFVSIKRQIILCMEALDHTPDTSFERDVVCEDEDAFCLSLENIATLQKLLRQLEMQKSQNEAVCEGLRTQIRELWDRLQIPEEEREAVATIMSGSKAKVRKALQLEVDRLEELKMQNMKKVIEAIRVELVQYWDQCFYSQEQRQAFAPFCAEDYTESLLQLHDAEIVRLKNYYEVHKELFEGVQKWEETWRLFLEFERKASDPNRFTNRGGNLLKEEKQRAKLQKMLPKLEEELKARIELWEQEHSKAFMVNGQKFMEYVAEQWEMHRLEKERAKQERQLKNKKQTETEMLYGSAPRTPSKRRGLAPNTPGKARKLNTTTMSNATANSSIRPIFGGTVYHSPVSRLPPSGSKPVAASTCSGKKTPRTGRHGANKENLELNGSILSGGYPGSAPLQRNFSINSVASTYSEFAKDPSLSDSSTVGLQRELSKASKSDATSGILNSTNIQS
# Chain of UniProt P0CAP2 (P0CAP2 whole entry, looked up): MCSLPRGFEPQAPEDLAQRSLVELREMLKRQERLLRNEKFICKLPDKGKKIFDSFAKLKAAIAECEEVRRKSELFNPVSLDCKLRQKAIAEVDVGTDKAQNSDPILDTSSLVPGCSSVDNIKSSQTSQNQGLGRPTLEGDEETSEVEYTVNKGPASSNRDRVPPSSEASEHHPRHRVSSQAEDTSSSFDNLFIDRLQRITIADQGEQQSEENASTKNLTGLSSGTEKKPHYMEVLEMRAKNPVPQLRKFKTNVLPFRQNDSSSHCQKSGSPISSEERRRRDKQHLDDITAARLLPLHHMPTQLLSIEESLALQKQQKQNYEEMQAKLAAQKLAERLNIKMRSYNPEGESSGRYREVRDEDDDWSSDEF
Target,log2 fold change (nilotinib),log2 fold change [1],log2 fold change (dasatinib),log2 fold change [2],log2 fold change [3],log2 fold change (quisinostat),log2 fold change (tipifarnib),log2 fold change [4],log2 fold change [5],log2 fold change [6]
PPT2 isoform 3 (UniProt Q9UMR5),0.01,-0.019,0.006,-0.019,0.025,-0.004,-0.025,0.032,0.002,0.02
PMS2 (UniProt P54278),-0.024,-0.021,-0.1,0.039,0.047,-0.011,-0.078,0.043,0,-0.006
PTPN6 isoform 4 (UniProt P29350),-0.002,-0.028,0.028,-0.043,0.071,0.01,0.055,-0.03,-0.128,0.062
PIP5K1A (UniProt Q99755),-0.091,0.011,-0.137,-0.082,0.033,-0.165,0.032,0.034,-0.041,0.01
PTPN1 (UniProt P18031),-0.001,0.019,-0.062,0.007,0.027,-0.051,-0.032,0.039,0.026,0.021
PRPH isoform 2 (UniProt P41219),-0.022,0.032,-0.019,-0.024,0.036,0.034,-0.02,-0.027,0.028,0.094
PPIL2 (UniProt Q13356),-0.032,0.014,0.064,0.008,-0.004,-0.063,-0.038,0.018,-0.063,0.011
PCIF1 (UniProt Q9H4Z3),0.018,-0.089,0.118,0.011,-0.439 (active),0.019,0.015,-0.016,-0.006,0.022
POMP (UniProt Q9Y244),0.021,0.057,0.048,0.301 (active),0,-0.054,-0.046,-0.007,0.039,-0.002
PICALM (UniProt Q13492),-0.012,-0.01,-0.036,-0.009,0.001,-0.003,-0.042,-0.018,0.012,0.007
PGLS (UniProt O95336),0.008,-0.021,0.001,0.168,0.022,0.017,-0.013,-0.017,-0.073,0.014
PHKA2 (UniProt P46019),0.005,0.163,-0.05,0.019,-0.028,-0.148,0.015,0.302 (active),0.001,-0.037
PPME1 isoform 4 (UniProt Q9Y570),0.01,-0.053,-0.008,-0.025,-0.003,0.018,0.01,-0.03,-0.016,0.041
PSTPIP2 (UniProt Q9H939),0.029,0.016,-0.056,0.028,0.023,-0.037,-0.008,0.008,-0.007,0.007
PPP4R2 (UniProt Q9NY27),0.012,0.018,0.029,0.005,-0.028,-0.009,-0.042,-0.011,0.009,-0.01
POLR2B (UniProt P30876),-0.027,0.01,-0.065,0.004,0.003,-0.057,-0.012,0.027,-0.004,-0.03
PHC1 (UniProt P78364),0.054,0.023,0.087,-0.024,-0.049,-0.003,-0.02,0.003,–,–
PRC1 (UniProt O43663),0.013,-0.008,-0.012,-0.007,0.05,-0.035,-0.011,0.009,-0.002,-0.044
PIKFYVE (UniProt Q9Y2I7),0.017,-0.017,-0.022,-0.015,0.009,-0.014,-0.035,0.007,0.027,-0.005
PXMP4 (UniProt Q9Y6I8),-0.011,0.014,0.078,0.013,-0.092,-0.146,0.846 (active),0.018,-0.018,-0.215
PCYT1B (UniProt Q9Y5K3),-0.079,-0.003,0,0.022,-0.026,0.039,0.047,-0.023,-0.008,0.054
POLR3E (UniProt Q9NVU0),0.017,-0.054,-0.035,-0.018,0.018,-0.023,0.04,0.037,0.009,-0.001
PFDN2 (UniProt Q9UHV9),-0.011,0.013,0.008,-0.045,-0.019,0.037,0,-0.018,-0.028,0.053
POLR2M (UniProt P0CAP2),-0.033,-0.014,-0.032,0.012,-0.056,-0.015,0.007,0.012,0.002,0.014
PDCD6IP isoform 2 (UniProt Q8WUM4),-0.018,0.007,-0.042,0.004,0.022,0.002,0.016,-0.001,0.018,0.002
PFKP (UniProt Q01813),0.026,-0.014,0.012,0.003,0.009,0.024,0.016,0,-0.008,-0.004
PLA2G4B isoform 6 (UniProt P0C869),-0.177,0.259,-0.1,-0.326,-0.047,-0.671 (active),0.022,0.158,0.006,-0.073
PRG4 (UniProt Q92954),-0.092,0.196,-0.028,0.196,0.024,-0.285,0.17,0.057,-0.09,–
PRPF38A (UniProt Q8NAV1),0.076,0.018,-0.055,-0.088,-0.001,-0.452 (active),-0.016,0.092,0.003,0.049
PICALM (UniProt H0YEH1),-0.023,-0.012,-0.039,-0.007,-0.005,-0.095,0.019,0.166,-0.021,-0.042
